Molecules are shown by their SMILES.
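Further: KINOMEscan kinase panel screen.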

The subject of the assay is FLT4. The settings on record: concentration: 1 μM,replicates: in singlicate; n = 1.
On to `CN(C)CCOc1ccc(-c2cc(-c3c[nH]nc3-c3ccccn3)ccn2)cc1` [GW835314], for which the “%Inh” value is recorded as 11%.

Consider `CC(C)N1C(=O)Cc2cc(Nc3ncc(C(F)(F)F)c(NCc4cccc(S(C)(=O)=O)c4)n3)ccc21`, for which the “%Inh” value turned out to be 89%. For `O=C(NCCNc1ccnc(NCc2ccc(F)cc2)n1)c1cc2ccccc2s1` [GSK1379944] the value was 1%. As for `CCn1c(-c2nonc2N)nc2c(C#CC(C)(C)O)nc(OCCN)cc21.Cl.Cl` [GSK902056], the “%Inh” value came to 0%. As for `Cc1occc1-c1nc(N)c(OC[C@@H](N)Cc2c[nH]c3ccccc23)cc1-c1cc2c(C)n[nH]c2cn1` [GSK1660450], the figure is 25%. For `Cl.Cl.NC[C@H](Cc1ccc(C(F)(F)F)cc1)NC(=O)c1cc(Br)c(-c2ccnc3[nH]ccc23)s1` [GSK1487252] the value was 54%; for `C[C@@H]1CCN(C(=O)CC#N)C[C@@H]1N(C)c1ncnc2[nH]ccc12`, 0%; for `CNC(=O)c1ccccc1Sc1ccc2c(/C=C/c3ccccn3)n[nH]c2c1`, 100%. For `Cc1n[nH]c2ccc(-c3cc(OC[C@@H](N)Cc4ccccc4)cnc3-c3ccoc3)cc12.O=C(O)C(F)(F)F.O=C(O)C(F)(F)F` [GSK507358] the value was 5%; for `O=C(NCCCN1CCOC1=O)c1cnc(NCc2cc(Cl)ccc2Cl)nc1NC1CCCC1`, 5%. Turning to `Cl.Cl.Nc1nc(-c2ccc3c(N)n[nH]c3c2)cc(N2CCCC(NC(=O)c3ccccc3)C2)n1` (stereo not drawn) [GSK2286775], the “%Inh” value stood at 0%.

Regarding `Cc1cc(C(=O)Nc2ccc(Oc3ccc4nc(NC(=O)C5CC5)cn4n3)cc2)nn1-c1ccccc1`, the “%Inh” value was determined as 94%.

For the origin of these results see paper PMC5540273 (PLoS ONE, 2017).
